Assay results taken from PubChem BioAssay (NCI).
About 83,000 compounds went through this panel and 20% of them were active in at least one assay; those are over-represented in the sample as a whole.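 Compound tested at a single concentration for 48 hours in 96-well plates; a percent growth value below 10 was scored as active.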 A number with no mark means an inactive call. Calls of active or inactive are those of the source.

The molecules below were run on SW-620 colon (assay: NCI-60 one-dose screen, 48 h (100 = growth as untreated, 0 = no growth, -100 = all killed)). Conditions: 10 µM unless noted.
Description: Growth inhibition of the SW-620 human tumor cell line is measured as a screen for anti-cancer activity. Cells are grown in 96 well plates and exposed to the test compound for 48 hours. Compounds are tested at a single concentration, which is 10^-5 M for most compounds. The reported endpoint is percent growth (GI% or GIPRCNT), where numbers from 0 - 100% represent growth inhibition, and numbers from -100% - 0 represent cell death. For example, a value of 40 represents 60% growth inhibition. A value of 0 means no net growth occurred over the course of the experiment. A value of -40 indicates 40% of cells at the beginning of the experiment died by the end of the experiment. A value of -100 means all cells are dead at the end of the experiment.
NCI-60 Human Tumor Cell Lines Screen was performed using the standard one-dose NCI protocol, which is described in more detail at https://dtp.cancer.gov/discovery_development/nci-60/default.htm.
Compounds with GIPRCNT values below 10 were considered active. Activity score was based on GIPRCNT using the following formula: […]
Score is 0 for GIPRCNT values of 100 or above, 50 for GIPRCNT values of 0, and 100 for GIPRCNT values of -100.

`O=c1c2cc(F)ccc2sc2c(NCCCNCCO)nc3ccccc3c12` was tested. Which growth did it give?
The growth was -78.3% (active).

How did the growth turn out when `COc1cccc(-c2nc(-c3ccc(NC(=O)c4ccccc4)cc3)[nH]c2-c2ccnc(Br)c2)c1` was run?
Its growth is 30.8%.

For `Cc1cc(=O)[nH]c(=O)n1Cc1cn(-c2c3ccccc3nc3ccccc23)nn1`, which growth is on record?
Its growth is 83.9%.

For `COc1ccc(-c2nn(C(=O)c3cc(OC)c(OC)c(OC)c3)c3cc(N)ccc23)cc1`, which growth is on record?
Its growth is 31.6%.

For `CCOC(=O)c1cn2ncnc(Oc3ccc(NC(=O)NCCN(C)C)c(Cl)c3)c2c1C`, which growth is on record?
Its growth is 31.5%.

With `CC/C=C\C[C@@H](O)C/C=C1/C(=O)C=C[C@H]1C/C=C\CCCC(=O)OC` as the molecule, how does the growth read?
The growth was -15.9% (active).

How did the growth turn out when `C=CCc1cc(C)ccc1NC(C(=O)NCC(=O)OC)c1ccccc1` (stereo not given) was run?
The growth was 117%.

With `Cc1ccc(/C=C2\Oc3ccc(O)c(O)c3C2=O)cc1` as the molecule, how does the growth read?
The growth was 30.7%.

How did the growth turn out when `COc1cc(Nc2cn[nH]c2-c2ccc(Cl)cc2)cc(OC)c1OC` was run?
Its growth is 19.3%.

Which growth does the source give for `COC(=O)Nc1ccc(-c2nc(-c3cccc(OC)c3)c(-c3ccnc(Br)c3)[nH]2)cc1` here?
The growth was 74.5%.

Which growth does the source give for `COc1cccc(OC)c1C(=O)N[C@@H]1C(=O)N2[C@@H]1SC(C)(C)[C@@H]2C(=O)O` here?
The growth was 107%.

For `COc1cc2oc(-c3ccc(O)cc3)cc(=O)c2c(O)c1-c1c(OC)cc(O)c2c(=O)cc(-c3ccc(O)cc3)oc12`, which growth is on record?
The growth was 25.2%.

How did the growth turn out when `CCCCn1c(=O)c(-c2cc(-c3ccc(Cl)cc3)nc(-c3ccc(Cl)cc3)c2)cc2ccc(Cl)cc21` was run?
Its growth is 100%.

How did the growth turn out when `CCN1C(=O)N(CC)C2Nn3c(s/c(=C4\C(=O)N(CC(C)C)c5ccccc54)c3=O)=NC21` (stereo not given) was run?
The growth was 35.7%.

For `O=C1CCC(C(=O)NCCNCCNC(=O)C2CCC(=O)N2)N1` (stereo not given), which growth is on record?
The growth was 94.8%.

`O=C(/C=C/c1sc(Cl)nc1Cl)c1ccccc1` was tested. Which growth did it give?
The growth was 33%.

How did the growth turn out when `Cc1ccc2sc3c(NCCCN)nc4ccccc4c3c(=O)c2c1` was run?
Its growth is -79.7% (active).

Which growth does the source give for `CCOC(=O)CCN(C(=O)Nc1ccccc1)C1CCCCC1` here?
The growth was 102%.

How did the growth turn out when `Cc1ccc(-c2nn(C)c(=O)c3noc(-c4ccc(C)cc4)c23)cc1` was run?
The growth was 21.1%.

`Cc1ccc(-c2nc(SCC(=O)Nc3nc(-c4ccc(Cl)cc4)cs3)[nH]c(=O)c2C#N)cc1` was tested. Which growth did it give?
The growth was 107%.

`COc1ccc([C@H]2c3cc(OC)c(OC)cc3C=C(C=O)C2CO)cc1OC` (stereo not given in full) was tested. Which growth did it give?
The growth was 21.5%.

With `CCCC1CCC(O)(C(C)(O)C(=O)NC2C(=O)N3NCCCC3C(=O)N(O)C(C)C(=O)N3NCCCC3C(=O)N3NCC(O)CC3C(=O)NC(C)C(=O)OC2C(C)C)OC1CC` (stereo not given) as the molecule, how does the growth read?
Its growth is -97.3% (active).

`COc1cc(C(=O)c2cnc(-c3c[nH]c4cccc(C)c34)[nH]2)cc(OC)c1OC` was tested. Which growth did it give?
The growth was 18%.

For `O=S(=O)(NCCCNc1cc(-c2c(-c3cccc(O)c3)nc3sccn23)ccn1)c1cccc2ccccc12`, which growth is on record?
Its growth is 47.1%.

With `CCCCCCCCCCCCCCCCCC1OCC(COC(=O)O[C@]2(CC)C(=O)OCc3c2cc2n(c3=O)Cc3cc4ccccc4nc3-2)O1` (stereo not given in full) as the molecule, how does the growth read?
The growth was 57.1%.

How did the growth turn out when `COc1ccc(CN2c3ccccc3CCc3ccccc32)cc1F` was run?
Its growth is 20.5%.

How did the growth turn out when `c1cc(NCCc2ccncc2)nc(-n2cnc3ccccc32)c1` was run?
Its growth is 94.2%.

With `CN1CCN(Cc2ccc(NC(=O)c3ccc(C(C)(C)C)c(C#Cc4cnc5cccnn45)c3)cc2C(F)(F)F)CC1` as the molecule, how does the growth read?
Its growth is -61.9% (active).

`c1cc(-c2nnc(SSc3ncnc4nc[nH]c34)o2)ccn1` was tested. Which growth did it give?
Its growth is 34.6%.

For `Cc1ccc(-c2nc(N3CCN(CC(=O)Nc4ccc(Cl)cc4)CC3)c3ccccc3n2)cc1`, which growth is on record?
Its growth is 97.5%.

With `Fc1cc(-c2nnc3sc(-c4ccc(Cl)cc4Cl)nn23)c(Cl)cc1Cl` as the molecule, how does the growth read?
Its growth is 81.7%.

How did the growth turn out when `CCN(CC)CCCNc1nc2ccccc2c2c(=O)c3cc(Cl)ccc3sc12` was run?
Its growth is 14.3%.

For `OC(COc1ccccc1)CN1CCN(c2ccc(Cl)cc2)CC1` (stereo not given), which growth is on record?
Its growth is 98.7%.

`Cc1nc2ccccc2c(/C=C/c2ccccc2)c1C(=O)/C=C/c1ccc(C(F)(F)F)cc1` was tested. Which growth did it give?
Its growth is -32.9% (active).

How did the growth turn out when `NC(=O)Nc1ccc2ncnc(Nc3ccc(Cl)cc3)c2c1` was run?
Its growth is 99.1%.

For `COc1ccc(C(=O)C(C)C)c2ccccc12`, which growth is on record?
The growth was 95.2%.

Which growth does the source give for `CCOC(=O)c1c(C)oc2ncnc(N3CCN(C(=O)COc4ccc(C(C)(C)C)cc4)CC3)c12` here?
Its growth is 99.8%.

`Cc1nc(NC(=O)COc2ccc(/C=C3\Cc4ccc(Cl)cc4C3=O)cc2)sc1C` was tested. Which growth did it give?
The growth was 107%.

How did the growth turn out when `O=C(Oc1cccc2ccccc12)Oc1cccc2ccccc12` was run?
The growth was 110%.

With `Cc1ccc(C(=O)NN2C(=O)CSC2c2ccc(Cl)cc2)cn1` (stereo not given) as the molecule, how does the growth read?
Its growth is 97%.
